DT40 TDP1 CPT – growth inhibition of DT40 Tdp1-/-;hTDP1 cells with camptothecin (screen for TDP1 inhibitors); chicken DT40 Tdp1-/-;hTDP1 cells + 20 nM CPT, ATP luminescence, 48 h; Potency, µM (doses to about 46.2 µM), without a hit: at the highest dose activity change, negative = growth inhibition, most hits filed as inhibitors; 12% of 420,000 active; AID 686979; further: nearly all actives have a fitted effect of over 55% in size
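Chicken DT40 Tdp1-/- cells stably complemented with human TDP1 were seeded at 400 cells/well in medium containing 20 nM camptothecin, exposed to pin-transferred compounds, and grown at 37 °C for at least 48 hr. Viability was read as ATP luminescence.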
HT1080 IDH1KD tx – HT-1080 IDH1 knockdown cell toxicity (counter line). Potency, µM (highest dose often 46.1 µM), without a hit: at the highest dose activity, negative = toxicity, hits mostly cytotoxic. 2% of 360,000 active. HT-1080 IDH1 knockdown viability, ATP luminescence, 48 h. AID 686971;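 further: 0% = DMSO wells and -100% = cell-free medium wells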
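HT-1080-IDH1KD cells (IDH1 knocked down), 750/well in RPMI with 5% FBS, treated with compound 48 h at 37 degrees C. Viability by CellTiter-Glo luminescence, normalised to DMSO and no-cell wells; concentration-response curves classed.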
KB-V1 cytotox – KB-V1 MDR subline cytotoxicity. KB-V1 MDR cells viability, CellTiter-Glo, 72 h. Potency, µM (series often up to 46.1 µM), usual class: cytotoxic. 3.4% of 400,000 active; further: nearly all actives have a fitted effect of over 60% in size
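Cytotoxicity via CellTiter-Glo luminescence after 72 h compound exposure at 37 degrees C. Cells: drug-selected KB-V1 line, DMEM phenol-red free plus 10% FBS. Compounds tested at multiple concentrations; normalized data fitted to concentration-effect curves.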
KB-3-1 cytotox – KB-3-1 parental cell cytotoxicity | Potency, µM (series often up to 46.1 µM), hits mostly cytotoxic | KB-3-1 viability, CellTiter-Glo ATP luminescence, 72 h | 1.4% of 400,000 active | AID 1347075; further: nearly all actives have a fitted effect of over 60% in size
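Luminescent ATP read-out (CellTiter-Glo) measures survival of drug-naive KB-3-1 cells after 72 h compound exposure at 37 °C. Titration series was screened from lowest to highest concentration, with DMSO vehicle plates as background controls.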
TDP1 cell noCPT – qHTS for Inhibitors of human tyrosyl-DNA phosphodiesterase 1 (TDP1): qHTS in cells in absence of CPT | 15% of 420,000 active | DT40 Tdp1-/- hTDP1 cells, no CPT, ATP luminescence, 48 h | Potency, µM (titrated, usually from 46.2 µM), for inactives: at the top dose activity change, negative = growth inhibition, hits mostly inhibitors | AID 686978, 2013; further: nearly all actives have a fitted effect of over 55% in size
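Luminescent ATP content (CellTiter-Glo) served as the growth readout. Knockout chicken DT40 cells expressing human TDP1 were exposed to compounds without camptothecin for a minimum 48 hr at 37 °C.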
HT1080-NT tox – kills 2HG-producing HT-1080-NT fibrosarcoma cells; HT-1080-NT fibrosarcoma viability, CellTiter-Glo ATP luminescence, 48 h; Potency, µM (titrated, usually from 46.1 µM), for the others: top-dose activity, negative = less viability, hits mostly cytotoxic; 1.6% of 360,000 active;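 further: NT is the 2HG producing partner of a matched IDH1 knockdown line; 0% = DMSO-treated cells and -100% = media-only wells without cells; nearly all actives have a fitted effect of over 55% in size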
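Viability of the 2HG-overproducing fibrosarcoma line after 48 hours of compound exposure at 37 degrees C was determined by luminescence with CellTiter-Glo, and concentration-effect curves were then fitted and categorized.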
The depositor's hits bear a star; i = inactive; ? = inconclusive; · = no result shown; [ ] = another dose, or the depositor's remark. Sampled rows, rich in hits. Any-hit rate of the full collection: about 19%. The call rests on the fitted dose curve; in most records, active means well fitted curve in the direction sought with a large enough effect; inconclusive means small, poorly fitted or top-dose-only effect, or another doubt; inactive means no such curve, though single readings can be large; an effect the other way counts as inactive or inconclusive. Unless noted, on the % scale 0 is the no-effect control and ±100 the full control effect; potency means the concentration at half of the fitted maximal effect.

SMILES | DT40 TDP1 CPT | HT1080 IDH1KD tx | KB-V1 cytotox | KB-3-1 cytotox | TDP1 cell noCPT | HT1080-NT tox
C[C@H](CO)N1C[C@H](C)[C@@H](CN(C)Cc2ccc(Cl)c(Cl)c2)Oc2c(NS(=O)(=O)c3cn(C)cn3)cccc2C1=O | 7.1% | 9.6% | i | ? | ? | 2.8%
Cc1ccc(NC(=O)CSc2nnc3ccc4ccccc4n23)cc1 | -25.2% | · | i | i | ? | ·
Cc1ccc(S(=O)(=O)N(C)C)cc1NC(=S)NC(C)CCC(C)C (configuration not stated) | 23.1µM* | -3.3% | ? | i | 20.6µM* | -6.3%
C=CCn1c(SCC(=O)Nc2sccc2C(N)=O)nc2ccc(Cl)cc2c1=O | 14.6µM* | ? | ? | ? | 16.4µM* | ?
Cc1cccc(NC(=O)/C(C#N)=C/c2ccco2)c1 | ? | · | i | i | ? | ·
CC(C)(C)OC(=O)[C@H]1[C@H](c2ccc([N+](=O)[O-])cc2)C2(C(=O)c3ccccc3C2=O)C2c3ccccc3C=NN21 (some centres not stated) | ? | -27.7% | i | i | 18.4µM* | -9.0%
COc1cccc(NC(=O)CSc2ncc3c(n2)-c2ccc(Cl)cc2N(C)S3(=O)=O)c1 | -16.2% | · | i | i | -29.8% | ·
COc1cc(/C=C/c2ccc3cccc([N+](=O)[O-])c3n2)ccc1OCC(=O)O | -5.5% | 1.5% | i | i | 6.6% | 7.1%
Cc1ccccc1OCCNc1cc(N2CCCCC2)ccc1[N+](=O)[O-] | 20.6µM* | -18.6% | ? | i | ? | -13.7%
Oc1c(C(c2ccccc2)N2CCC3(CC2)OCCO3)sc2nc(-c3ccco3)nn12 (configuration not stated) | -6.1% | · | · | · | -11.2% | ·
CCOc1ccc(-c2nc(CSCC(=O)N3CCN(c4cccc(OC)c4)CC3)c(C)o2)cc1 | 23.1µM* | -8.7% | i | i | ? | -10.0%
O=C(c1ccc(S(=O)(=O)NCc2ccco2)cc1)N1CCN(c2ccc(F)cc2)CC1 | ? | -0.2% | i | i | ? | 1.5%
COc1cc(OC)c(S(=O)(=O)NC(C)C)cc1S(=O)(=O)NC(C)C | 12.6% | 10.7% | i | i | -4.4% | 22.3%
COc1ccc(CN2CCN(C(=O)c3ccc(S(=O)(=O)NCc4ccco4)cc3)CC2)cc1 | ? | ? | ? | ? | 18.4µM* | -25.5%
O=C(COC(=O)/C=C/c1ccc(OC(F)F)cc1)Nc1cccc(S(=O)(=O)N2CCOCC2)c1 | ? | -3.2% | i | i | 20.6µM* | 0.9%
CNC(=O)c1c(NC(=O)c2cc(=O)c3ccccc3o2)sc2c1CCC2 | 0.9% | · | i | i | -0.2% | ·
CC(=O)c1cccc(NC(=O)c2cc3sc(Cl)cc3n2C)c1 | -26.5% | · | i | i | ? | ·
Cc1cc(C)c(NC(=O)CSc2nc3ccc(N4C(=O)c5ccccc5C4=O)cc3s2)c(C)c1 | 0.3% | 15.2% | i | i | -15.1% | 18.0%
COc1ccccc1Nc1nn2c(=O)c3ccc(C(=O)Nc4ccc(F)cc4)cc3nc2s1 | 2.59µM* | · | ? | i | 5.8µM* | ·
CCCNC(=O)Nc1cc(C(=O)NCc2cccc(OCC)c2)ccc1N1CCCC1 | -0.9% | · | i | i | -4.3% | ·
CCOc1ccc(S(=O)(=O)Nc2cccc(N(C)S(C)(=O)=O)c2)cc1 | 23.1µM* | -4.2% | i | i | 11.6µM* | -3.6%
CCCSc1nnc2c(n1)OC(c1ccc(Br)s1)Nc1ccccc1-2 (configuration not stated) | -8.3% | · | i | i | -27.9% | ·
CC1=CC(C)(C)N(C(=O)c2ccc(F)cc2)c2cc3c(cc21)OCO3 | ? | 4.0% | 13µM* | 20.6µM* | ? | -0.9%
Cc1ccc(NC(=O)Cn2c(=O)ccc3cc(S(=O)(=O)N4CCC(C)CC4)ccc32)cc1Cl | 11.6µM* | · | i | i | 6.51µM* | ·
O=C(NC1CCCCC1)n1c(=O)oc2ccc(Cl)cc21 | 11.6µM* | 6.9% | i | i | 13µM* | 16.3%
SMILES | DT40 TDP1 CPT | HT1080 IDH1KD tx | KB-V1 cytotox | KB-3-1 cytotox | TDP1 cell noCPT | HT1080-NT tox
CCc1ccc(NC(=O)Nc2nnc(N(C)C3CCCCC3)s2)cc1 | ? | · | i | i | ? | ·
CC(C)CCNC(=O)c1ccc(Cn2c(=O)c3cccn3c3cccnc32)cc1 | ? | · | · | · | 0.517µM* | ·
Brc1ccc(-c2cn3cc(Cc4ccccc4)sc3n2)cc1 | -16.1% | · | i | i | -16.1% | ·
COc1cccc(C(=O)Cn2c(Br)nc3c2c(=O)n(C)c(=O)n3C)c1 | ? | 2.5% | ? | i | 9.2µM* | 7.5%
COc1ccc(NC(=S)N2CCC(C(=O)c3ccc(Cl)cc3)CC2)cc1 | 5.9% | 5.3% | i | i | 10.9% | 7.9%
Cc1ccc2ccc(C(Nc3cccc(C(F)(F)F)c3)c3cccnc3)c(O)c2n1 (configuration not stated) | ? | -9.6% | i | i | ? | -1.2%
CC1(C(=O)NCc2cccs2)CCN1CCc1ccccc1 (configuration not stated) | ? | 5.1% | ? | i | ? | 2.6%
CCn1c(C)nc2cc(C(=O)NNC(=S)NC(=O)c3ccccc3)ccc21 | ? | -24.7% | ? | i | 23.1µM* | -11.9%
CCC(=O)c1ccc(OCC(=O)Nc2cccc(S(=O)(=O)N3CCCCCC3)c2)cc1 | 7.31µM* | -29.0% | i | i | 5.17µM* | -9.7%
COc1ccc(C(=O)NCC2(c3ccccc3)CCOCC2)cc1[N+](=O)[O-] | ? | 11.1% | ? | i | 29.1µM* | 13.3%
CC(=O)Oc1cc2c(cc1Cl)C1(CC(c3ccccc3Cl)O2)CC(C)(C)NC(=S)N1 (configuration not stated) | 3.26µM* | 23.1µM* | ? | i | 2.59µM* | 16.4µM*
COC(=O)c1ccc(CNC(=O)c2nc(Cn3nc(C)c(Br)c3C)no2)cc1 | · | · | ? | i | · | ·

Bioassay records deposited in PubChem BioAssay by National Center for Advancing Translational Sciences (NCATS).
